# Reference: PubChem BioAssay (Tox21)
# “And” between values parts separate entries of the source, which are not always exact repeats. Equal entries are not always repeated. Results filed as inconclusive are left out. Where a structure was tested more than once in an assay, its records may differ in their call. The source made the active and inactive calls. The call rests on the fitted dose curve.
# Assay: qHTS assay to identify small molecule agonists of the progesterone receptor (PR) signaling pathway - cell viability counter screen (AID 1346799); further: nearly all actives have a fitted effect of over 45% in size
# Conditions: PR-UAS-bla HEK293T viability, CellTiter-Glo luminescence, 16 h; series mostly up to 92.4 µM; activity change, negative = cytotoxicity: at the top concentration
# From the text: National Center for Advancing Translational Sciences [NCATS]
# NIH Chemical Genomics Center [NCGC]
# U.S. Environmental Protection Agency [EPA]
# National Institutes of Environmental Health Sciences [NIEHS]
# National Toxicology Program [NTP]
# U.S. Food and Drug Administration [FDA]
# Progesterone receptor (PR), a nuclear hormone receptor, plays an important role in development, metabolic homeostasis and reproduction. It is activated by the steroid hormone progesterone. Endocrine disrupting chemicals (EDCs) and their interactions with steroid hormone receptors like PR causes disruption of normal endocrine function. To identify the compounds that stimulate PR signaling, a PR-UAS-bla GripTite cell line i.e. PR-UAS-bla HEK293T (Invitrogen, Carlsbad, CA, USA) containing a beta-lactamase reporter gene under the control of an UAS response element was used to screen Tox21 10K compound library. The cytotoxicity of the Tox21 compound library against the PR-bla cell line was tested in parallel by measuring the cell viability using CellTiter-Glo assay in the same wells.
# Tox21 Assay Protocol Summary:
# PR-UAS-bla HEK293T cells were dispensed at 3,000 cells/5 uL of assay medium containing 2% charcoal stripped FBS per well into black wall/clear-bottom 1536-well plates using a Multidrop Combi (ThermoFisher Scientific, Waltham, MA) dispenser. After the assay plates were incubated at a 37C and 5% CO2 for 6 hr, 23 nL of compounds dissolved in DMSO, positive controls or DMSO only was transferred to the assay plate by a Pintool station (Kalypsys, San Diego, CA). The plates were incubated at 37C and 5% CO2 for 16 hr. Then 1 uL of LiveBLAzer B/G FRET substrate was added using a Flying Reagent Dispenser (FRD, Aurora Discovery, San Diego, CA), the plates were incubated at room temperature for 2 hours, and fluorescence intensity was measured by an Envision plate reader (PerkinElmer, Shelton, CT). For cell viability readout that measures cytotoxicity, 4 uL/well of CellTiter-Glo reagent was added into the assay plates using a FRD. After 30 min incubation at room temperature, the luminescence intensity in the plates was measured using a ViewLux (PerkinElmer) plate reader.
# On the % scale 0 is the no-effect control and ±100 the full control effect; potency means the concentration at half of the fitted maximal effect.
Structure (SMILES),"activity change, negative = cytotoxicity",Potency
c1ccc2c(c1)CCC2,-3.29% (inactive),–
CC(C)(c1cc(Br)c(OCCO)c(Br)c1)c1cc(Br)c(OCCO)c(Br)c1,–,33.6 µM (active)
COc1nccnc1CC(C)C,7.22% (inactive),–
CCCCCCS,-3.97% (inactive),–
Cc1oc(-c2ccccc2)nc1CCOc1ccc(C[C@H](Nc2ccccc2C(=O)c2ccccc2)C(=O)O)cc1,–,27.3 µM (active)
C=CC/C=C/C/C=C/C/C=C/C,11.2% (inactive),–
CCOC(OCC)C(=O)c1ccccc1,-5.33% (inactive),–
CCCC(=O)OCC(COC(=O)CCC)OC(=O)CCC,-7.99% (inactive),–
CCCOc1sc(C(=O)N2CCC(c3cc(CN)ccc3F)CC2)c(C)c1Br,–,19.9 µM (active)
CCCCOCC,0.494% (inactive),–
SCCCCCCCCS,-10.4% (inactive),–
CN(C)CCCN1c2ccccc2CCc2ccccc21,–,21.7 µM (active) and inactive
O=C1OC(=O)c2ccc3c4c(ccc1c24)C(=O)OC3=O,-1.84% (inactive),–
CCOC(/C=C(\C)CCC=C(C)C)OCC,2.31% (inactive),–
Oc1cc2ccccc2cc1O,-1.53% (inactive),–
CN(C)CCCN1c2ccccc2Sc2ccc(C(F)(F)F)cc21,0.429% [at 42.5 µM] (inactive),–
c1cc(OCC2CO2)cc(OCC2CO2)c1 (stereo not given),–,60.6 µM (active)
COc1ccccc1OCCNCC(O)COc1cccc2[nH]c3ccccc3c12 (stereo not given),–,15 µM (active)
C[Si](C)(C)Cl,8.09% (inactive),–
NCCCCCCNCCCCCCN,-14.2% (inactive),–

Structure (SMILES),"activity change, negative = cytotoxicity",Potency
CCCCCCCCCCCCCc1ccccc1,-6.17% [at 42.5 µM] (inactive),–
Oc1ccc(-c2ccccc2)c(Cl)c1,19.7% (inactive),–
O=Cc1ccc(F)cc1,-21.6% (inactive),–
OCCC(O)CO (stereo not given),-5.72% (inactive),–
O[C@@H](c1cc(C(F)(F)F)nc2c(C(F)(F)F)cccc12)[C@H]1CCCCN1,–,26.6 µM (active)
C=CC(=O)OCCN(CC)CC,-3.58% (inactive),–
CCN(CC)c1cccc(C)c1,-2.63% (inactive),–
CCCSS/C(CCO)=C(\C)N(C=O)Cc1cnc(C)nc1N,-2.72% [at 42.5 µM] (inactive),–
CCN(CC)CCSC(=O)C(c1ccccc1)c1ccccc1,4.28% [at 42.5 µM] (inactive),–
COc1cccc(OC)c1O,-12.4% (inactive),–
O=C1NCN(c2ccccc2)C12CCN(CCCC(c1ccc(F)cc1)c1ccc(F)cc1)CC2,-21.5% [at 42.5 µM] (inactive),–
CC(=O)Nc1ccc(O)cc1,–,inactive
CCN1CCN(c2cc(-c3ccc(F)cc3)c3c(n2)CCCCCC3)CC1,2.26% [at 19 µM] (inactive),–
c1cc2c3c(c1)ccc1cccc(c13)C2,-19% (inactive),–
ClC/C=C\CCl,6.1% (inactive),–
O=C1NC2CCCCN2C12CCN(CCCN1c3ccccc3CCc3ccc(Cl)cc31)CC2 (stereo not given),–,23.7 µM (active)
Cc1cnccn1,-2.74% (inactive),–
CCC1CCCCC1,-6.86% (inactive),–
Clc1cccnc1,11.1% (inactive),–
CSc1ccc2c(c1)N(CCC1CCCCN1C)c1ccccc1S2 (stereo not given),–,27.2 µM (active) and 21.1 µM (active)
